Results on 28 molecules are retold here after PubChem BioAssay (NCATS).

“And” between values parts separate entries of the source, which are not always exact repeats. Equal values may be shown once. Results filed as inconclusive are left out. The source made the active and inactive calls. Calls come from the whole dose curve; as a rule, active = well fitted curve in the direction sought with a large enough effect; inconclusive = small, poorly fitted or top-dose-only effect, or another doubt; inactive = no such curve, though single readings can be large; an effect the other way counts as inactive or inconclusive.

For assay [1], the target named is N-terminal Xaa-Pro-Lys N-methyltransferase 1 (Homo sapiens) (UniProt Q9BV86). Description: qHTS Assay for Inhibitors of N-terminal methyltransferase 1 (NTMT1): LOPAC validation of the NTMT1 SAHH-coupled ThioGlo3 Assay (AID 1347143).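 Note: SAH from peptide methylation measured as thiol fluorescence via SAHH coupling and ThioGlo3; nearly all actives have a fitted effect of over 70% in size.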 Note: potency is the fitted concentration of half-maximal effect. In short, it runs like this:
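Inhibition of NTMT1 methylation of peptide SPKRIA is followed by converting SAH with SAHH and labelling the released thiol with ThioGlo3. Plates are read at 340/450nm before and 30 min after reagent addition, both at room temperature.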
(qHTS replaces the single test concentration by a dilution series.)

For assay [2], the system named is Zika virus NS2B-NS3 protease (unlinked). Put plainly: Optimization of GU AMC qHTS for Zika virus inhibitors: Unlinked NS2B-NS3 protease assay (AID 1347151). Note: nearly all actives have a fitted effect of over 80% in size. Note: potency is the fitted concentration of half-maximal effect. In outline:
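Percent inhibition is derived from the 15-min change in AMC fluorescence, normalized against no-inhibitor and no-enzyme controls, then fitted to a 4-parameter Hill curve. Aprotinin was the intraplate control.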

In assay [3] the test system is Zika virus NS2B-NS3 protease. Put plainly: Primary screen GU AMC qHTS for Zika virus inhibitors (AID 1347154). Note: nearly all actives have a fitted effect of over 70% in size. Note: potency is the fitted concentration of half-maximal effect. In short, it runs like this:
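Fluorogenic AMC-substrate cleavage by noncovalent NS2B-NS3 protease complex (25 nM, pH 8.0 Tris buffer with Tween 20) followed for 15 minutes at room temperature (~20% conversion). Percent inhibition from ex340/em450 signal change, fitted by 4-parameter Hill equation.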

Another assay deals with Furin (Homo sapiens) (UniProt P09958). Put plainly: Furin counterscreen qHTS for Zika virus inhibitors (AID 1347149). Note: potency is the fitted concentration of half-maximal effect; nearly all actives have a fitted effect of over 70% in size. In outline: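 Fluorogenic cleavage of BOC-RVRR-AMC (2 microM final, Km ~15 µM) was monitored (ex 340, em 450 nm) at 37C after 15 min RT preincubation of 5 nM furin with compounds in HEPES pH 7.0 buffer with CaCl2 and Triton X-100. Percent inhibition was fitted to a 4-parameter Hill curve.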
Chain of Furin (Homo sapiens) (P09958 whole entry, looked up): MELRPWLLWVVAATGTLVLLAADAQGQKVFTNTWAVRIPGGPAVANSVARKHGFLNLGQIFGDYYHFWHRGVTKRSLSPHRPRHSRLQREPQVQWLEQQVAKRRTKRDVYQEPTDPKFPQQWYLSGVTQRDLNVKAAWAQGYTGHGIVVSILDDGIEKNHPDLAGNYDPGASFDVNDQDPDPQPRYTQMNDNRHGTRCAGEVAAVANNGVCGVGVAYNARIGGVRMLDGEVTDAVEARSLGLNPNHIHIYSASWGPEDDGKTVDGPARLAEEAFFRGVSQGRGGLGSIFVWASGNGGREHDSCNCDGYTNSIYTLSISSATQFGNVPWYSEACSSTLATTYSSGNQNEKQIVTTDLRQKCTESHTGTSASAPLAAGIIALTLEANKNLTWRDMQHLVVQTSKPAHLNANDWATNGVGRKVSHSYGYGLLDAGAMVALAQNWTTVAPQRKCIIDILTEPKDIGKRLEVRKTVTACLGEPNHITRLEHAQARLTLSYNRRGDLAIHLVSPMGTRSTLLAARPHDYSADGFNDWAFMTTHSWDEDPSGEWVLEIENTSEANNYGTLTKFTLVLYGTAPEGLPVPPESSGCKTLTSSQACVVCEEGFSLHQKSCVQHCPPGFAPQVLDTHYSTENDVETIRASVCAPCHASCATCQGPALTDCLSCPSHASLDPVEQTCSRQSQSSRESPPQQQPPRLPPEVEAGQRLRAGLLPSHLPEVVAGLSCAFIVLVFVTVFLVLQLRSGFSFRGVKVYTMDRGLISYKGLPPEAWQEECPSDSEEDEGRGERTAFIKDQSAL
On the technique in general: The purpose of a counterscreen is to sort out artefacts and off-target activity.

In assay [4] the test system is Zika virus NS2B-NS3 protease (linked construct). Put plainly: Confirmatory screen NINDS AMC qHTS for Zika virus inhibitors (AID 1347152). Note: potency is the fitted concentration of half-maximal effect; nearly all actives have a fitted effect of over 70% in size. In outline: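 In this dose-response qHTS, AMC release from 10 microM Bz-Nle-KRR-AMC by 1 nM linked protease is measured over 15 minutes (about 20% conversion) at pH 8.0. Percent inhibition is fitted to a 4-parameter Hill curve.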

For assay [5], the system named is Zika virus NS2B-NS3 protease (unlinked complex). Put plainly: Confirmatory screen GU AMC qHTS for Zika virus inhibitors (AID 1347153). In outline: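 Compounds were preincubated 15 min at room temperature with 25 nM noncovalent NS2B-NS3 protease at pH 8.0; AMC substrate added at 10 microM and 15-min fluorescence gain (340/450 nm) converted to percent inhibition, fitted 4-parameter.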

Assay [6] can be described thus: ZIKV-mCherry secondary qHTS for Zika virus inhibitors (AID 1347158). Note: top concentration of the series differs between compounds. In outline:
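Vero cells, 5,000/well, plated overnight at 37 °C, then compound added and infected with recombinant ZIKV-mCherry at MOI 1 for 48-72 h. PFA-fixed, Hoechst nuclear stain, high-content imaging; cells with mCherry intensity above 450 RFU scored infected, reported as percent infection.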

A short description of assay [7]: Confirmatory screen GU Rhodamine qHTS for Zika virus inhibitors qHTS (AID 1347157). As to conditions: purified enzyme assay, Rhodamine110 substrate fluorescence, 15 min. In short, it runs like this:
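A qHTS format was used, with compound concentrations ranging up to 114 microM. Each compound was preincubated with 25 nM NS2B-NS3 protease, and the substrate was then added at 1.5 microM. Curves were fitted with a 4-parameter Hill model.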

Chain of N-terminal Xaa-Pro-Lys N-methyltransferase 1 (Homo sapiens) (Q9BV86 whole entry, looked up): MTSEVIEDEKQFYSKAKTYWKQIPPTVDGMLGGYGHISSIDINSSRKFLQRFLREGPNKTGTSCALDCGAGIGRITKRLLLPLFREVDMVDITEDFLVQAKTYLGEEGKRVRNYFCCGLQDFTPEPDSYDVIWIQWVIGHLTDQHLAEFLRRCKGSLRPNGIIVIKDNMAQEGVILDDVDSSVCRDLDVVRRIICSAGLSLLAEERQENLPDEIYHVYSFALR

Turning to `O=C(C1CCCCC1)N1CC(=O)N2CCc3ccccc3C2C1` (stereo not drawn), the Potency result in assay [1], in assay [2] and in assay [3] was “inactive” each time.

With `CC1(CN2CCC(n3c(=O)[nH]c4ccccc43)CC2)OCc2ccccc2-n2cccc21` (stereo not drawn), in assay [3], the Potency result is “inactive”.

As to `Nc1ccn([C@H]2CC[C@@H](CO)O2)c(=O)n1`, the Potency result in assay [1], in assay [2] and in assay [3] was “inactive” in each case.

As for `CN1CCN2c3ccccc3Cc3ccccc3C2C1` (stereo not drawn), the Potency result in assay [2] and in assay [3] was “inactive” each time.

As for `CC1(C)O[C@H]2CC(=O)OC[C@]23[C@H]2CC[C@@]4(C)[C@H](c5ccoc5)OC(=O)[C@H]5O[C@]54[C@]2(C)C(=O)C[C@@H]13`, the Potency entry in assay [3] was “inactive”.

For `Cn1ccc2cc3c(cc21)CCN3C(=O)Nc1cccnc1`, the Potency is 21.5 µM (active) in the assay with Furin (Homo sapiens), 24.1 µM (active) in assay [4] and 27.1 µM (active) in assay [5]. In assay [6], the result was inactive.

Consider `COc1ccc2[nH]cc(CCNC(C)=O)c2c1`, for which the Potency result in assay [3] was “inactive”.

For `Cc1cn([C@H]2C[C@H](N=[N+]=[N-])[C@@H](CO)O2)c(=O)[nH]c1=O`, in assay [3], the Potency result is “inactive”.

Consider `CN1C(C(=O)Nc2ccccn2)=C(O)c2ccccc2S1(=O)=O`, for which the Potency result in assay [2] and in assay [3] was “inactive” in each case.

Regarding `COc1ccccc1OCC(O)CN1CCN(CC(=O)Nc2c(C)cccc2C)CC1` (stereo not drawn), the Potency result in assay [2] and in assay [3] was “inactive” throughout.

Take `CNCCCC12CCC(c3ccccc31)c1ccccc12`: the Potency result in assay [2] and in assay [3] was “inactive” throughout.

As for `CN(C)CCCN1c2ccccc2CCc2ccc(Cl)cc21`, the Potency entry in assay [2] and in assay [3] was “inactive” throughout.

Consider `Cc1ccc(C(=O)Nc2ccc(S(=O)(=O)O)c3cc(S(=O)(=O)O)cc(S(=O)(=O)O)c23)cc1NC(=O)c1cccc(NC(=O)Nc2cccc(C(=O)Nc3cc(C(=O)Nc4ccc(S(=O)(=O)O)c5cc(S(=O)(=O)O)cc(S(=O)(=O)O)c45)ccc3C)c2)c1`, for which the Potency entry in assay [1] was “inactive”. Besides, the Potency is 16.8 µM (active) in assay [2]; 5.01 µM (active) in assay [3]; 2.82 µM (active) and 2 µM (active) and 2.24 µM (active) in assay [7].

With `COc1ccc(CCN(C)CCCC(C#N)(c2ccc(OC)c(OC)c2)C(C)C)cc1OC` (stereo not drawn), the Potency entry in assay [1], in assay [2] and in assay [3] was “inactive” throughout.

As for `N[C@@H](Cc1c[nH]c2ccc(O)cc12)C(=O)O`, the Potency in assay [1] is 50.1 µM (active). Besides, in assay [3], the Potency entry was “inactive”.

As to `Clc1ccccc1C(c1ccccc1)(c1ccccc1)n1ccnc1`, the Potency entry in assay [1] and in assay [3] was “inactive” each time.

With `C[C@@H]1CC(=O)NN=C1c1ccc(NN=C(C#N)C#N)cc1`, the Potency entry in assay [3] is “inactive”.

Take `CN1CCC(=C2c3ccccc3CC(=O)c3sccc32)CC1`: the Potency result in assay [2] and in assay [3] was “inactive” in each case.

As for `CN1CCC(=C2c3ccccc3C=Cc3ccccc32)CC1`, the Potency entry in assay [1], in assay [2] and in assay [3] was “inactive” throughout.

For `Fc1ccc([C@@H]2CCNC[C@H]2COc2ccc3c(c2)OCO3)cc1`, the Potency entry in assay [1], in assay [2] and in assay [3] was “inactive” each time.

Turning to `COc1ccccc1OCCNCC(O)COc1cccc2[nH]c3ccccc3c12` (stereo not drawn), the Potency entry in assay [2] and in assay [3] was “inactive” in each case.

In the case of `COc1ccccc1N1CCN(CC(O)COc2cccc3ccccc23)CC1` (stereo not drawn), the Potency result in assay [3] is “inactive”.

For `CN1CCN(C2=Nc3cc(Cl)ccc3Nc3ccccc32)CC1`, the Potency result in assay [2] and in assay [3] was “inactive” throughout.

Consider `NC(CO)C(=O)NNCc1ccc(O)c(O)c1O` (stereo not drawn), for which the Potency in assay [1] is 8.91 µM (active). The Potency entry in assay [2] and in assay [3] was “inactive” each time.

Regarding `CC(COc1ccccc1)N(CCCl)Cc1ccccc1` (stereo not drawn), the Potency result in assay [3] is “inactive”.

For the molecule `CN(C)C(=N)N=C(N)N`, in assay [3], the Potency entry is “inactive”.

As to `O=c1c(-c2ccc(O)cc2)coc2cc(O)cc(O)c12`, the Potency result in assay [2] and in assay [3] was “inactive” in each case.

Turning to `Cc1cn([C@H]2C=C[C@@H](CO)O2)c(=O)[nH]c1=O`, the Potency entry in assay [1] and in assay [3] was “inactive” throughout.
